Read-out in experiment [1]: C-C motif chemokine 2 (Homo sapiens) (UniProt P13500)
As to the kind of experiment: BSK_KF3CT_MCP1: BioMAP Diversity Plus: KF3CT Assay for Monocyte Chemoattractant Protein 1 (MCP1/CCL2) Biomarker Activity (AID 2283073). As to conditions: primary human keratinocytes with fibroblasts; actives raise or lower the signal. An outline of the steps:
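Human keratinocyte–foreskin fibroblast co-culture; MCP-1 measured by ELISA 24 h after dosing. Bidirectional fit vs DMSO; cytotoxicity tracked by SRB total protein in parallel cultures.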

Read-out in experiment [2]: Matrix Metallopeptidase 9 (MMP9), MMP9 (gene 4318)
The experiment is described as follows: BSK_KF3CT_MMP9: BioMAP Diversity Plus: KF3CT Assay for Matrix Metallopeptidase 9 (MMP9) Biomarker Activity (AID 2283074).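 As to AC50: MMP9 protein level quantified by ELISA in the co-culture.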 As to conditions: primary human keratinocytes with fibroblasts; actives raise or lower the signal. An outline of the steps:
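Human keratinocyte/foreskin fibroblast co-culture; compound added; 24 h; MMP-9 by ELISA; bidirectional fit vs DMSO baseline.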

Read-out in experiment [3]: urokinase plasminogen activator (uPA), PLAU (gene 5328)
As to the kind of experiment: BSK_KF3CT_uPA: BioMAP Diversity Plus: KF3CT Assay for urokinase plasminogen activator (uPA) Biomarker Activity (AID 2283075). As to conditions: primary human keratinocytes with fibroblasts; actives raise or lower the signal. In a few lines:
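ELISA readout of uPA, analyzed for signal gain or loss relative to DMSO, from a human primary keratinocyte–foreskin fibroblast co-culture measured 24 h after chemical treatment.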

Read-out in experiment [4]: CD40, CD40 (gene 958)
The experiment is described as follows: BSK_LPS_CD40: BioMAP Diversity Plus: LPS Assay for CD40 Biomarker Activity (AID 2283076). As to conditions: primary human HUVEC with PBMC; actives raise or lower the signal. In a few lines: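 HUVEC plus PBMC co-culture stimulated with LPS; CD40 quantified by ELISA 24 h after compound dosing. Fitting was bidirectional relative to DMSO. SRB staining of parallel cultures flagged overt cytotoxicity.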

Read-out in experiment [5]: E-selectin (Homo sapiens) (UniProt P16581)
As to the kind of experiment: BSK_LPS_Eselectin: BioMAP Diversity Plus: LPS Assay for Eselectin Biomarker Activity (AID 2283077). As to conditions: primary human HUVEC with PBMC; actives raise or lower the signal. In a few lines:
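Human umbilical vein endothelial cells co-cultured with PBMC under LPS stimulation; cell-surface E-selectin measured by ELISA 24 h after dosing. Change in either direction versus DMSO, with SRB total-protein staining in parallel cultures for cytotoxicity.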

Read-out in experiment [6]: Interleukin-8 (IL8), CXCL8 (gene 3576)
The experiment is described as follows: BSK_LPS_IL8: BioMAP Diversity Plus: LPS Assay for Interleukin-8 (IL8) Biomarker Activity (AID 2283078). As to conditions: primary human HUVEC with PBMC; actives raise or lower the signal. An outline of the steps: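 Human umbilical vein endothelial cells co-cultured with PBMC, LPS-stimulated, exposed to compound for 24 h. IL-8 quantified by ELISA; fitted in both directions against DMSO, with SRB total-protein staining of parallel cultures for cytotoxicity.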

A short description of experiment [7]: BSK_LPS_SRB: Viability Assessment in the BioMAP Diversity Plus: LPS Assay (AID 2283079).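 Also: total protein by sulforhodamine B absorbance as a cytotoxicity measure; measured one day after compound addition; fitted in both directions against DMSO so loss or gain of signal counts.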 Conditions: primary human HUVEC with PBMC. In a few lines: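 Co-culture of human umbilical vein endothelial cells and PBMC, read 24 h after dosing. Total protein by 0.1% SRB staining after 10% TCA fixation, absorbance at 560 nm; bidirectional fit against DMSO.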
Read-out in experiment [8]: Interleukin-1 alpha (IL1a), IL1A (gene 3552)
As to the kind of experiment: BSK_LPS_IL1a: BioMAP Diversity Plus: LPS Assay for Interleukin-1 alpha (IL1a) Biomarker Activity (AID 2283080). Conditions: primary human HUVEC with PBMC; actives raise or lower the signal. In a few lines:
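Human umbilical vein endothelial cells co-cultured with PBMC and stimulated with LPS; IL-1a measured by ELISA 24 h after dosing. Bidirectional fitting against DMSO; cytotoxicity checked by SRB staining in parallel cultures.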

Read-out in experiment [9]: Monocyte Chemoattractant Protein-1 (MCP1), CCL2 (gene 6347)
The experiment is described as follows: BSK_LPS_MCP1: BioMAP Diversity Plus: LPS Assay for Monocyte Chemoattractant Protein-1 (MCP1) Biomarker Activity (AID 2283081).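 As to AC50: secreted MCP-1 protein quantified by ELISA in culture supernatant.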 Conditions: primary human HUVEC with PBMC; actives raise or lower the signal. In a few lines: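 Human umbilical vein endothelial cells co-cultured with PBMC, LPS-stimulated; secreted MCP-1 measured by ELISA 24 h after compound addition. Bidirectional curve fitting against DMSO baseline; SRB total-protein staining in parallel cultures for cytotoxicity.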

The nature of experiment [10]: BSK_LPS_PGE2: BioMAP Diversity Plus: LPS Assay for Prostaglandin E2 (PGE2) Biomarker Activity (AID 2283082). As to conditions: primary human HUVEC with PBMC; actives raise or lower the signal. In a few lines: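 Endpoint derived from bidirectional curve fitting versus DMSO of ELISA-measured PGE2 in LPS-stimulated human primary vascular co-culture (HUVEC with PBMC) harvested at 24 h.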

Read-out in experiment [11]: Macrophage colony-stimulating factor (MCSF), CSF1 (gene 1435)
The experiment is described as follows: BSK_LPS_MCSF: BioMAP Diversity Plus: LPS Assay for Macrophage colony-stimulating factor (MCSF) Biomarker Activity (AID 2283083). Conditions: primary human HUVEC with PBMC; actives raise or lower the signal. An outline of the steps:
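HUVEC–PBMC co-culture, M-CSF measured by ELISA 24 h after chemical dosing. Fitted in both directions relative to DMSO as negative control; overt cytotoxicity assessed by SRB total-protein staining in parallel cultures.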

Read-out in experiment [12]: Tissue Factor, F3 (gene 2152)
The experiment is described as follows: BSK_LPS_TissueFactor: BioMAP Diversity Plus: LPS Assay for Tissue Factor Biomarker Activity (AID 2283084). Conditions: primary human HUVEC with PBMC; actives raise or lower the signal. An outline of the steps: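 Human umbilical vein endothelial cells co-cultured with PBMC were dosed with compound. Cell-surface CD142 was measured by ELISA 24 h later. Activity was fitted bidirectionally against DMSO, with SRB total-protein staining in parallel cultures for cytotoxicity.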

Read-out in experiment [13]: Tumor necrosis factor (Homo sapiens) (UniProt P01375)
The experiment is described as follows: BSK_LPS_TNFa: BioMAP Diversity Plus: LPS Assay for Tumour Necrosis Factor alpha (TNFa) Biomarker Activity (AID 2283085). Conditions: primary human HUVEC with PBMC; actives raise or lower the signal. In a few lines:
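Primary human vascular co-culture of HUVEC and PBMC; TNFa ELISA 24 h after treatment, analysed as increase or decrease relative to DMSO control.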

Read-out in experiment [14]: Vascular cell adhesion molecule 1 (VCAM1), VCAM1 (gene 7412)
As to the kind of experiment: BSK_LPS_VCAM1: BioMAP Diversity Plus: LPS Assay for Vascular cell adhesion molecule 1 (VCAM1) Biomarker Activity (AID 2283086). As to conditions: primary human HUVEC with PBMC; actives raise or lower the signal. In a few lines:
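Primary human vascular co-culture (umbilical vein endothelium plus PBMC) stimulated with LPS received chemical; 24 h later VCAM-1 was read by ELISA. Overt cytotoxicity was assessed by sulforhodamine B staining of parallel cultures at the same time point.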

Read-out in the next experiment: CD38, CD38 (gene 952)
As to the kind of experiment: BSK_SAg_CD38: BioMAP Diversity Plus: SAg Assay for CD38 Biomarker Activity (AID 2283087). As to conditions: primary human HUVEC with PBMC; actives raise or lower the signal. An outline of the steps:
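Fluorescence ELISA of cell-surface CD38 served as the read-out, with either increase or decrease fitted against DMSO controls. Cells were a human umbilical vein endothelium plus PBMC co-culture under SEB/TSST-1 stimulation, measured 24 h after dosing.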

Read-out in experiment [15]: CD40, CD40 (gene 958)
The experiment is described as follows: BSK_SAg_CD40: BioMAP Diversity Plus: SAg Assay for CD40 Biomarker Activity (AID 2283088). As to conditions: primary human HUVEC with PBMC; actives raise or lower the signal. An outline of the steps: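 HUVEC plus PBMC co-culture, superantigen-activated, with CD40 read by ELISA 24 h after dosing. Curves fitted in both directions against DMSO. Overt cytotoxicity checked by parallel SRB total-protein staining.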

Read-out in another experiment: CD69, CD69 (gene 969)
The experiment is described as follows: BSK_SAg_CD69: BioMAP Diversity Plus: SAg Assay for CD69 Biomarker Activity (AID 2283089).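 As to AC50: cell surface CD69 protein quantified by ELISA with fluorescence detection.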 Conditions: primary human HUVEC with PBMC; actives raise or lower the signal. In a few lines:
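Endothelial/PBMC co-culture; chemical added; 24 h incubation; CD69 ELISA with fluorescence detection; bidirectional fit vs DMSO.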

Read-out in experiment [16]: Monocyte Chemoattractant Protein-1 (MCP1), CCL2 (gene 6347)
The experiment is described as follows: BSK_SAg_MCP1: BioMAP Diversity Plus: SAg Assay for Monocyte Chemoattractant Protein-1 (MCP1) Biomarker Activity (AID 2283090). As to conditions: primary human HUVEC with PBMC; actives raise or lower the signal. In a few lines: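 MCP-1 levels in the endothelial–PBMC SAg co-culture were quantified by ELISA at 24 h post-dosing; both increases and decreases versus DMSO scored. Cytotoxicity monitored by SRB total protein in parallel cultures.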

Read-out in experiment [17]: Monokine induced gamma interferon (MIG), CXCL9 (gene 4283)
As to the kind of experiment: BSK_SAg_MIG: BioMAP Diversity Plus: SAg Assay for Monokine induced gamma interferon (MIG) Biomarker Activity (AID 2283092). As to conditions: primary human HUVEC with PBMC; actives raise or lower the signal. An outline of the steps:
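Measures CXCL9 protein by ELISA in a human vascular primary-cell co-culture (umbilical vein endothelium with PBMC) 24 h after chemical addition. Activity is scored up or down from the DMSO control.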

Structures are written as SMILES. Active and inactive are the calls of the source. The calls were made as follows: active = hit-call score of the fitted dose curve at least 0.9, where 1 is the maximum; inactive = score below 0.9.

E-selectin (Homo sapiens), sequence (P16581 whole entry, looked up): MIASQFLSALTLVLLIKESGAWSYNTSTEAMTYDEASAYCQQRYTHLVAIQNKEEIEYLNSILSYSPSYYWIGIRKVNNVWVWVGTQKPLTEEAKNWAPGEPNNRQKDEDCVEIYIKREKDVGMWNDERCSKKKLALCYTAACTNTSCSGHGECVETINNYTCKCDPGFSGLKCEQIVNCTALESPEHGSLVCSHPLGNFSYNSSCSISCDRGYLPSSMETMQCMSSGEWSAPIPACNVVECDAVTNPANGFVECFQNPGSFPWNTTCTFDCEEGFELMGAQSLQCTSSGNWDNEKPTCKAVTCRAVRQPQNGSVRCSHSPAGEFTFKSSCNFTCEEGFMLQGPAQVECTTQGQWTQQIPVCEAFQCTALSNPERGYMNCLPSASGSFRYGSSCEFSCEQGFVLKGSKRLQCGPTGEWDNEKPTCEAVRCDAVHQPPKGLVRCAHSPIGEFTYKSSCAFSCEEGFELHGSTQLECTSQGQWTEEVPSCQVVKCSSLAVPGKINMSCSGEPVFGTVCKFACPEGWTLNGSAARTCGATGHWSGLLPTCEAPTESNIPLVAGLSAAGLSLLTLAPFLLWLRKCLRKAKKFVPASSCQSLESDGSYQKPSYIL
Tumor necrosis factor (Homo sapiens), sequence (P01375 whole entry, looked up): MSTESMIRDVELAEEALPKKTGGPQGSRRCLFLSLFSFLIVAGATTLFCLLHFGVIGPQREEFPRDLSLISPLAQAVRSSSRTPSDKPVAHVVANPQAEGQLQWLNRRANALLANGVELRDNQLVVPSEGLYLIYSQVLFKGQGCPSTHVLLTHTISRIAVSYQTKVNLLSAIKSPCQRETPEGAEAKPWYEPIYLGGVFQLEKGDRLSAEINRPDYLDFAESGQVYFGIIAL

`O=[N+]([O-])c1ccc2c3c(cccc13)CC2`: the outcome in experiment [1] is “inactive”; in [2] it was “inactive”; in experiment [3], “inactive”; in the experiment with CD40, CD40 (gene 958) [4] it was “inactive”; in experiment [5] it was “inactive”; in [6], “inactive”. For the same compound, the result in experiment [7], in [8], in experiment [9], in experiment [10], in experiment [11] and in experiment [12] was inactive. Further, the outcome in [13] is “inactive”; in experiment [14], “inactive”; in the experiment with CD40, CD40 (gene 958) [15], “inactive”; in the experiment with CD69, CD69 (gene 969) it was “inactive”; in [16], “inactive”; in experiment [17] it was “inactive”. For the same compound, in the experiment with CD38, CD38 (gene 952), the AC50 was 20 µM (active).
For the compound `CC(=O)C(Cl)C(=O)N(C)C` (stereo not given), the result in experiment [1], in [2], in experiment [3], in experiment [7] and in experiment [17] was inactive. Also, the AC50 in the experiment with CD40, CD40 (gene 958) [4] is 15.5 µM (active); in [5], 15.4 µM (active); in experiment [6] it was 13.6 µM (active); in [8], 14.4 µM (active); in experiment [9], 27 µM (active); in experiment [10], 7.26 µM (active). The AC50 in experiment [11] is 11.8 µM (active); in experiment [12], 9.35 µM (active); in experiment [13], 9.78 µM (active); in experiment [14] it was 20 µM (active); with CD38, CD38 (gene 952), 20 µM (active); with CD40, CD40 (gene 958) [15] it was 20 µM (active). Also, the AC50 is 16.7 µM (active) with CD69, CD69 (gene 969) and 20 µM (active) in experiment [16].
As to `COP(=S)(OC)Oc1c(Cl)cc(C)cc1Cl`, the outcome is “inactive” in experiment [1]; “inactive” in experiment [3]; “inactive” with CD40, CD40 (gene 958) [4]; “inactive” in [5]; “inactive” in experiment [6]; “inactive” in experiment [9]. The outcome in experiment [10] is “inactive”; in experiment [11] it was “inactive”; in [12], “inactive”; in experiment [13] it was “inactive”; with CD38, CD38 (gene 952), “inactive”; in the experiment with CD40, CD40 (gene 958) [15] it was “inactive”. The outcome is “inactive” with CD69, CD69 (gene 969); “inactive” in [16]; “inactive” in [17]. Besides, the AC50 in experiment [2] is 20 µM (active); in experiment [7] it was 27.7 µM (active); in [8], 0.108 µM (active); in [14], 13.8 µM (active).
Turning to `CCNc1nc(NC(C)(C)C)nc(SC)n1`, the outcome in [1] was “inactive”; in experiment [2], “inactive”; in [3], “inactive”; with CD40, CD40 (gene 958) [4] it was “inactive”; in experiment [5], “inactive”; in [6], “inactive”. In addition, the outcome in [7], in experiment [8], in experiment [9], in experiment [10], in experiment [11] and in experiment [12] was inactive. In addition, the outcome in [13] is “inactive”; in experiment [14] it was “inactive”; with CD38, CD38 (gene 952), “inactive”; in the experiment with CD40, CD40 (gene 958) [15], “inactive”; in experiment [16], “inactive”; in [17], “inactive”. In addition, the AC50 with CD69, CD69 (gene 969) was 14.6 µM (active).
Regarding `Cn1sc(Cl)cc1=O`, the result in experiment [1], in [2], in [3], in [6], in experiment [7] and in [10] was inactive. Moreover, the result in experiment [12] and in [17] was inactive. In addition, the AC50 in the experiment with CD40, CD40 (gene 958) [4] was 26 µM (active); in [5], 35.4 µM (active); in experiment [8], 29.3 µM (active); in experiment [9], 35.2 µM (active); in [11] it was 29.5 µM (active); in experiment [13], 31.2 µM (active). Further, the AC50 was 29.3 µM (active) in experiment [14]; 31.3 µM (active) in the experiment with CD38, CD38 (gene 952); 26.4 µM (active) with CD40, CD40 (gene 958) [15]; 26.4 µM (active) in the experiment with CD69, CD69 (gene 969); 30.7 µM (active) in experiment [16].

(Values after PubChem BioAssay (EPA / NIEHS).)
